# Measurements taken from PubChem BioAssay (Tox21).
# Records with an inconclusive call do not appear. Entries that show only a call come without a potency. Active and inactive are the calls of the source. Calls follow the shape of the dose curve; as a rule, active = well fitted cell-killing curve with a large enough effect in the repeat runs; inconclusive = weak or mixed curves; inactive = no such curve, though single readings can be large or run the other way.
# Test: qHTS assay to identify small molecule agonists of the peroxisome proliferator-activated receptor delta (PPARd) signaling pathway - cell viability counter screen (AID 743211); also: nearly all actives have a fitted effect of over 55% in size
# Conditions: PPARd-bla HEK293H viability, CellTiter-Glo luminescence, 17 h; series mostly up to 62.6 µM
# From the text: U.S. Tox21 Program National Center for Advancing Translational Sciences [NCATS] NIH Chemical Genomics Center [NCGC] U.S. Environmental Protection Agency [EPA] National Institutes of Environmental Health Sciences [NIEHS] National Toxicology Program [NTP] U.S. Food and Drug Administration [FDA] Tox21 Assay Overview: The peroxisome proliferator-activated receptors (PPARs) are lipid-activated transcription factors of the nuclear receptor superfamily with three distinct subtypes namely PPAR alpha, PPAR delta (PPARd) and PPAR gamma. All these subtypes heterodimerizes with Retinoid X receptor (RXR) and have different physiological functions. […] To identify the compounds that activate PPAR-delta signaling, GeneBLAzer PPAR delta UAS-bla HEK293H cell line (Invitrogen, Carlsbad, CA, USA) containing a beta-lactamase reporter gene under the control of an Upstream Activator Sequence (UAS) was used to screen the Tox21 compound library. The cytotoxicity of the Tox21 compound library against the PPARd-bla cell line was tested in parallel by measuring the cell viability using CellTiter-Glo assay (Promega, Madison, WI) in the same wells.
# Tox21 Assay Protocol Summary: PPARd-bla cells were dispensed at 3000 cells/6uL/well in 1536-well black wall/clear bottom plates using a Multidrop Combi (Thermo Fisher Scientific, Waltham, MA) dispenser. After the assay plates were incubated at 37 C and 5% CO2 for 5 h, 23 nL of compounds dissolved in DMSO, positive controls or DMSO only was transferred to the assay plate by a Pintool station (Kalypsys, San Diego, CA). The assay plates were incubated at 37C for 17 h. After 1 uL of LiveBLAzerTM B/G FRET substrate was added using a Bioraptr Flying Reagent Dispenser (FRD) workstation (Beckman Coulter, Indianapolis, IN, USA), the plates were incubated at room temperature for 2 h, and fluorescence intensity was measured by an Envision plate reader (PerkinElmer, Shelton, CT). For cell viability readout that measures cytotoxicity, 3 ul/well of CellTiter-Glo reagent was added into the assay plates using a Bioraptr FRD. After 30 min incubation at room temperature, the luminescence intensity in the plates was measured using a ViewLux plate reader (PerkinElmer).
row,Compound,Potency
1,CCCSC(=O)N(CCC)CCC,inactive
2,N#CCBr,inactive
3,c1cc2c(c(N3CCNCC3)c1)OCCO2,inactive
4,NC1=NC(=O)C(c2ccccc2)O1 (stereo not given),inactive
5,[Cl][Sn]([Cl])([Cl])[Cl],inactive
6,NC(=S)C(N)=S,inactive
7,CC(C=O)Cc1ccc2c(c1)OCO2 (stereo not given),inactive
8,O=S(=O)(O)C(F)(F)C(F)(F)C(F)(F)C(F)(F)C(F)(F)C(F)(F)F,inactive
9,CCOP(=S)(OCC)Oc1nc(Cl)n(C(C)C)n1,inactive
10,CC1CCCCC1NC(=O)Nc1ccccc1 (stereo not given),inactive
11,Cc1nnc2n1-c1sc(CCC(=O)N3CCOCC3)cc1C(c1ccccc1Cl)=NC2,inactive
12,CCN(CC)C(C)C(=O)c1ccccc1 (stereo not given),inactive
13,O=[N+]([O-])c1cccc2cccnc12,inactive
14,CCOC(=O)NC(=S)Nc1ccccc1NC(=S)NC(=O)OCC,inactive
15,CC(C)(C)OC(=O)c1ncn2c1[C@@H]1CCCN1C(=O)c1c(Br)cccc1-2,inactive
16,ClC(Cl)(Cl)C(Cl)(Cl)Cl,inactive
17,CSc1ccc(C(=O)C(C)(C)N2CCOCC2)cc1,inactive
18,CC1COC2(c3ccccc3Cl)c3cc(Cl)ccc3NC(=O)CN12 (stereo not given),inactive
19,O=[N+]([O-])c1cccc(O)c1,inactive
20,O=[N+]([O-])c1cc(Cl)c(Cl)c(Cl)c1,inactive

row,Compound,Potency
1,OC(c1ccc(F)cc1)(c1cncnc1)c1ccccc1Cl (stereo not given),inactive
2,CC1=NNC(=O)N(/N=C/c2cccnc2)C1,inactive
3,O=C(NCO)NCO,inactive
4,COP(=S)(OC)Oc1c(Cl)cc(C)cc1Cl,inactive
5,Nc1cc2c3c(c1)C(c1ccccc1)=N[C@@H](NC(=O)c1cccnc1)C(=O)N3CC2,inactive
6,OCCBr,inactive
7,CC1CN1P(=O)(N1CC1C)N1CC1C (stereo not given),inactive
8,O=C(Nc1ccccc1)c1ccccc1I,inactive
9,Clc1ccccc1N1CCNCC1,inactive
10,C(CCOCC1CO1)COCC1CO1 (stereo not given),inactive
11,CC1(C)C(=O)NC(=O)NC1=O,inactive
12,O=C1c2ccccc2C(=O)c2ccccc21,inactive
13,CC(=O)C(Cl)Cl,inactive
14,CNC(=O)O/N=C(\C)SC,inactive
15,Nc1cc(Cl)ccc1O,inactive
16,C1CCC(C2CCCCC2)CC1,inactive
17,CCc1cc2c(s1)-n1c(C)nnc1CN=C2c1ccccc1Cl,inactive
18,O=NN1CCN(N=O)CC1,inactive
19,Nc1cnn(-c2ccccc2)c(=O)c1Cl,inactive
20,CN1C(=S)CN=C(c2ccccc2)c2cc(Cl)ccc21,inactive
